Test results: PubChem BioAssay
Active and inactive are the calls of the source.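 Rule for the calls: active = compounds whose cell count with miR-34 switched on is under 0.7 times the count with it off; inactive = the rest.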

Assay: sensitizers of A549 cells to miR-34 induction, primary screen, imaging, A549 dox-inducible miR-34, nuclei and caspase counts (AID 1347080); note: test concentration not given here
Conditions: A549 miR-34 inducible, Hoechst nuclei count, 48 h
[1] = stronger effect = lower value, cell number ratio, induced over uninduced
[2] = measured here: relative caspase fold change +Dox/-Dox
[3] = measured here: total cells with miR-34 induction, stronger effect = lower value
[4] = measured here: total cells without miR-34 induction

SMILES | fold change [1] | fold change [2] | cell count [3] | cell count [4]
O=C(O)c1ccc2c(c1)CCCC2 | 0.93 (inactive) | 0.342 | 5260 | 5660
CC/C=C\C/C=C\C/C=C\C/C=C\CCCCCCC(=O)O | 1.03 (inactive) | 1 | 5320 | 5150
CCCCC[C@H](O)/C=C/[C@@H]1[C@@H](C/C=C\CCCC(=O)NCCO)[C@@H](O)C[C@@H]1O | 0.916 (inactive) | 1.36 | 5800 | 6330
O=Cc1cccc2[nH]ccc12 | 1.14 (inactive) | 0.821 | 6070 | 5350
CCCCC[C@H](O)/C=C/[C@@H]1[C@@H](C/C=C\CCCC(=O)OC)[C@@H](O)C[C@H]1O | 0.963 (inactive) | 1.19 | 5860 | 6080
CCCCCCCCCCOc1ccc(OCC(=O)Cn2cc(C(=O)OC)c3cc(C(=O)O)ccc32)cc1 | 0.961 (inactive) | 0.386 | 6240 | 6490
CC(C)(O)c1ccccc1CC[C@H](SCC1(CC(=O)O)CC1)c1cccc(/C=C/c2ccc3ccc(Cl)cc3n2)c1 | 1.04 (inactive) | 0.195 | 5500 | 5280
CCCCC[C@H](O)/C=C/[C@H]1[C@H](O)CC(=O)[C@@H]1CCCCCCCCC(=O)O | 0.947 (inactive) | 1.98 | 5400 | 5700
CC/C=C\C/C=C\C/C=C\C/C=C\CCCCC(=O)OC | 0.976 (inactive) | 1.08 | 5040 | 5160
CCCCCCCCCCCCCCCCCC(=O)NCCO | 0.986 (inactive) | 1.01 | 6030 | 6120
CCCC[C@H](C)C[C@H](O)/C=C/[C@@H]1[C@@H](CCCCCCC(=O)O)[C@@H](O)C[C@H]1O | 0.931 (inactive) | 1.78 | 5490 | 5900
O=C1O/C(=C/Br)CC[C@@H]1c1cccc2ccccc12 | 0.956 (inactive) | 0.986 | 5530 | 5790
CC#CCC(C)C(=O)/C=C/[C@@H]1[C@H]2C/C(=C/CCCC(=O)O)C[C@H]2C[C@H]1O (stereo not given in full) | 0.968 (inactive) | 3.57 | 5500 | 5680
CCCCC(C)(C)[C@H](O)/C=C/[C@H]1C=CC(=O)[C@@H]1CCCCCCC(=O)O | 1 (inactive) | 1.69 | 5490 | 5490
CCCCCCCCCCCCCCCCCCCCCCCCCCCCCCO | 0.965 (inactive) | 0.745 | 6130 | 6350
O=C(O)CCC/C=C\C[C@H]1C(=O)C[C@@H](O)[C@@H]1/C=C/[C@@H](O)Cc1ccccc1 | 0.985 (inactive) | 1.05 | 5810 | 5900
C/C=C/C[C@@H](C)[C@@H](O)[C@H]1C(=O)N[C@@H](CC)C(=O)N(C)CC(=O)N(C)[C@@H](CC(C)C)C(=O)N[C@@H](C(C)C)C(=O)N(C)[C@@H](CC(C)C)C(=O)N[C@@H](C)C(=O)NC(C)C(=O)N(C)[C@@H](CC(C)C)C(=O)N(C)[C@@H](CC(C)C)C(=O)N(C)[C@@H](C(C)C)C(=O)N1C (stereo not given in full) | 1.02 (inactive) | 1.6 | 2270 | 2230
CCCCC[C@H](O)/C=C/[C@H]1[C@H](O)CC(=O)[C@@H]1CC(=O)CCCCC(=O)O | 0.96 (inactive) | 1.25 | 6410 | 6680
CCCCCCCCCSCCCCCCCC(=O)O | 0.943 (inactive) | 0.653 | 5310 | 5640
CCCCC[C@H](O)/C=C/[C@H]1OC(O)C[C@H](O)[C@@H]1CCCCCCC(=O)O (stereo not given in full) | 1.03 (inactive) | 1.26 | 5640 | 5470

SMILES | fold change [1] | fold change [2] | cell count [3] | cell count [4]
C#CCOc1ccccc1CCCCCC(=O)NS(C)(=O)=O | 0.952 (inactive) | 0.875 | 5890 | 6190
CCCCCCCCCCCCCCCC(=O)OC[C@H](COP(=O)([O-])OCC[N+](C)(C)C)OC(=O)CCCC(=O)/C=C/C(=O)O | 1 (inactive) | 0.771 | 5760 | 5760
CC(C)CCCCCCC/C=C/C(=O)O | 0.859 (inactive) | 0.582 | 5080 | 5910
CCCCC[C@H](O)/C=C/[C@H]1C2CC(CO2)[C@@H]1C/C=C/CCCC(=O)O (stereo not given in full) | 1 (inactive) | 1.25 | 6110 | 6090
COc1cc([C@@H]2c3cc4c(cc3[C@@H](OC3OC5COC(C)OC5C(O)C3O)[C@H]3COC(=O)[C@H]23)OCO4)cc(OC)c1O (stereo not given in full) | 0.828 (inactive) | 1.04 | 1840 | 2230
O=C(O)CCC/C=C\C[C@H]1C(=O)C=C[C@@H]1/C=C/[C@@H](O)COc1ccccc1 | 0.91 (inactive) | 1.28 | 5700 | 6260
CCCCCCCCCCCCCCCC(=O)OC | 0.995 (inactive) | 0.98 | 5710 | 5750
CCCCNC(=O)NS(=O)(=O)c1ccc(CO)cc1 | 1.05 (inactive) | 0.775 | 5120 | 4890
O=C(O)CCC/C=C\C[C@H]1C(=O)C=C[C@@H]1CC[C@@H](O)CCc1ccccc1 | 0.93 (inactive) | 1.2 | 6220 | 6690
CC\C=C/C=C/C=C/C=C\CCCCCCCC(=O)O | 0.875 (inactive) | 0.385 | 4740 | 5410
C1CCC(NC(=NC2C3CC4CC(C3)CC2C4)N2CCOCC2)CC1 (stereo not given) | 1.04 (inactive) | 1.05 | 5720 | 5520
CCCc1oc(CCC(=O)O)c(C(=O)O)c1C | 0.885 (inactive) | 0.896 | 5170 | 5840
CN | 1.06 (inactive) | 0.984 | 4700 | 4430
COc1ccc2cc(CC(=O)O)ccc2c1 | 0.964 (inactive) | 1.2 | 5630 | 5840
CCCCCCCC/C=C\CCCCCCCC(=O)N[C@H](CO)Cc1ccc(O)cc1 | 1.03 (inactive) | 1.33 | 6010 | 5860
CCCCC[C@H](O)/C=C/[C@@H]1[C@@H](C/C=C\CCCC(=O)N(CC)CC)[C@@H](O)C[C@H]1O | 0.98 (inactive) | 0.858 | 5500 | 5610
CCCCC[C@H](O)/C=C/[C@H]1CC[C@@H](O)[C@@H]1CCCCCCC(=O)O | 0.884 (inactive) | 1.26 | 6100 | 6900
CCCCCC/C=C\CCCCCCCCCCOC(C)=O | 0.943 (inactive) | 0.538 | 5570 | 5900
FC(F)(F)c1ccc(/C=C/c2cc(Cl)cc(Cl)c2)cc1 | 1.01 (inactive) | 0.839 | 5620 | 5570
C=CC[C@@H]1/C=C(\C)C[C@@H](C)C[C@H](OC)[C@H]2O[C@@](O)(C(=O)C(=O)N3CCCC[C@H]3C(=O)O[C@H](/C(C)=C/[C@@H]3CC[C@@H](O)[C@H](OC)C3)[C@H](C)[C@@H](O)CC1=O)[C@H](C)C[C@@H]2OC | 0.908 (inactive) | 0.315 | 5040 | 5550

SMILES | fold change [1] | fold change [2] | cell count [3] | cell count [4]
COc1ccc2c(c1)c(CC(=O)Nc1cccnc1)c(C)n2C(=O)c1ccc(Cl)cc1 | 0.996 (inactive) | 0.947 | 5760 | 5780
CCCCC[C@H](O)/C=C/[C@@H]1[C@H](CCCCCCC(=O)O)[C@H](O)C[C@H]1O | 0.963 (inactive) | 1.17 | 6030 | 6260
O=C(CCCCc1ccccc1)C(F)(F)C(F)(F)F | 0.952 (inactive) | 1.77 | 5980 | 6280
c1ccc(C(OC2CCN(CCCc3nn[nH]n3)CC2)c2ccccc2)cc1 | 0.935 (inactive) | 1.12 | 5840 | 6240
O=S(=O)(NO)c1ccccc1 | 1.01 (inactive) | 0.412 | 5110 | 5060
CC(C)OC(=O)CCC/C=C\C[C@H]1C(=O)C[C@@H](O)[C@@H]1/C=C/[C@@H](O)COc1cccc(C(F)(F)F)c1 | 0.919 (inactive) | 1.4 | 5960 | 6490
O=C(O)CCC/C=C\C[C@@H]1[C@@H](/C=C/[C@@H](O)C2CCCCC2)[C@H](O)C[C@@H]1O | 0.938 (inactive) | 1.34 | 5910 | 6300
CCCCC[C@H](O)/C=C/[C@@H]1[C@H]2C/C=C\CCCC(=O)O[C@H]2C[C@H]1O | 0.977 (inactive) | 1.29 | 5860 | 5990
CCCCCC(=O)CC[C@@H]1[C@@H](C/C=C\CCCC(=O)OC(C)C)[C@@H](O)C[C@H]1O | 0.977 (inactive) | 1.56 | 6190 | 6330
CCCCCCCCCCCCCCCCOC[C@@H](O)COP(=O)(O)O | 0.944 (inactive) | 0.298 | 5730 | 6070
C[C@@H]1C[C@H]2O[C@@H]2/C=C\C=C\C(=O)Cc2c(Cl)c(O)cc(O)c2C(=O)O1 | 1.01 (inactive) | 1.3 | 2240 | 2220
CCCCC[C@H](O)CC[C@@H]1[C@@H](C/C=C\CCCC(=O)O)[C@@H](O)C[C@H]1O | 0.936 (inactive) | 1.41 | 6190 | 6610
CCCCCCCC(=O)CC[C@@H]1[C@@H](C/C=C\CCCC(=O)O)[C@@H](O)C[C@H]1O | 0.944 (inactive) | 1.3 | 5400 | 5720
CCCCCCCCCCCCCC(=O)O | 1.04 (inactive) | 1.03 | 6710 | 6460
CCCCCCCCCCCCC/C=C/[C@H](O)[C@@H](CO)NC(=O)CCCCCCCCCCCCCCCCCCCCCCC | 0.979 (inactive) | 0.918 | 5890 | 6010
CCCCC[C@H](O)/C=C/[C@@H]1[C@@H](C/C=C\CCCCO)[C@@H](O)C[C@H]1O | 0.871 (inactive) | 1.35 | 5490 | 6300
CCNC1=N[C@@H]2[C@@H](O)[C@H](O)[C@@H](CO)O[C@@H]2S1 | 0.906 (inactive) | 1.7 | 6020 | 6640
O=C(O)CCC/C=C\C[C@@H]1[C@@H](/C=C/[C@H](O)CCc2ccccc2)[C@H](O)C[C@@H]1O | 0.915 (inactive) | 1.56 | 5340 | 5830
CC(C)CCCC(C)CCCC(C)CCCC(C)CC(=O)O (stereo not given) | 0.992 (inactive) | 0.832 | 5990 | 6040
O=C(O)CCC/C=C\C[C@@H]1[C@@H](/C=C/[C@@H](O)Cc2ccccc2)[C@H](O)C[C@@H]1O | 0.969 (inactive) | 1.42 | 6070 | 6260
